Data taken from PubChem BioAssay (NCI).
This is part of a sample that, as a whole, favours compounds with a hit. Of some 79,000 tested, about 15% had one in any assay. Values without a mark were called inactive. The source made the active and inactive calls. Cut-off read from the data, not from the text of the source: active = growth inhibition above about 70%; inactive = the rest.

Experiments:
[1] = NCI Yeast Anticancer Drug Screen. Data for the rad50 strain (AID 155);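 note: 0% = growth of vehicle-only cultures of the same strain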; settings: S. cerevisiae rad50 strain growth inhibition, stronger effect = higher value
Summary of the method: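 Inhibition values express reduced yeast growth in compound-treated cultures relative to vehicle-treated controls.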

[2] = NCI Yeast Anticancer Drug Screen. Data for the mec2-1 strain (AID 157); settings: S. cerevisiae mec2-1 strain, stronger effect = higher value
Summary of the method: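 Cells of the genetically defined mec2-1 yeast strain are incubated with test compound. Inhibition of growth is calculated against vehicle-treated controls.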

[3] = NCI Yeast Anticancer Drug Screen. Data for the sgs1 mgt1 strain (AID 161);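 note: 0% = growth of cultures given vehicle only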; settings: S. cerevisiae sgs1 mgt1 strain, stronger effect = higher value
Summary of the method: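 Mutant yeast exposed to compound; growth scored against vehicle-only wells.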

[4] = NCI Yeast Anticancer Drug Screen. Data for the cln2 rad14 strain (AID 165);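 note: 0% = growth equal to vehicle treated cultures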; settings: S. cerevisiae cln2 rad14 strain, stronger effect = higher value
Summary of the method: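 The screen exposed genetically defined yeast (cln2 rad14) to test compounds and scored growth inhibition relative to vehicle-treated controls.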

[5] = NCI Yeast Anticancer Drug Screen. Data for the bub3 strain (AID 167); settings: S. cerevisiae bub3 mutant strain, stronger effect = higher value
Summary of the method: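 Steps: expose the mutant yeast strain to compound; grow alongside vehicle-treated cultures; measure growth; express inhibition against the vehicle cultures.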

[6] = NCI Yeast Anticancer Drug Screen. Data for the mlh1 rad18 strain (AID 175); settings: S. cerevisiae mlh1 rad18 strain growth inhibition, stronger effect = higher value
Summary of the method: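 Compound-treated yeast growth, normalised to vehicle controls. Strain bears defined DNA repair mutations.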

[7] = at 5.0 µM (retest, dose inferred, filed as 0.5)
[8] = at 50.0 µM (retest, dose inferred, filed as 5.0)

Compound	growth inhibition [1, 7]	growth inhibition [1, 8]	growth inhibition ([1]; at 50.0 µM)	growth inhibition [2, 7]	growth inhibition [2, 8]	growth inhibition ([2]; at 50.0 µM)	growth inhibition [3, 7]	growth inhibition [3, 8]	growth inhibition ([3]; at 50.0 µM)	growth inhibition [4, 7]	growth inhibition [4, 8]	growth inhibition ([4]; at 50.0 µM)	growth inhibition [5, 7]	growth inhibition [5, 8]	growth inhibition ([5]; at 50.0 µM)	growth inhibition [6, 7]	growth inhibition [6, 8]	growth inhibition ([6]; at 50.0 µM)
COC(O)C(=O)c1c2c(cc3c1CC1(Cc4cc5c(cc4C1)CCC5)C3)CCC2 (centres undefined)	69%	98% (active)	69%	99% (active)	99% (active)	80.5% (active)	94% (active)	98% (active)	83.2% (active)	99% (active)	98% (active)	87.6% (active)	99% (active)	98% (active)	88.5% (active)	99% (active)	98% (active)	90.5% (active)
CN(C)C(=O)SC1=C(c2c(Cl)cccc2Cl)C(=O)c2ccccc21	41%	74% (active)	66.3%	32%	69%	74.5% (active)	53%	80% (active)	89.7% (active)	33%	61%	87.8% (active)	32%	71% (active)	85.9% (active)	82% (active)	93% (active)	82.8% (active)
O=C1C(=O)N(c2cc(Cl)ccc2Cl)C(=O)C(=O)C1c1nc2ccccc2o1	4%	4%	53.2%	15%	15%	37.9%	22%	22%	36.8%	10%	10%	81.2% (active)	2%	2%	57.1%	12%	12%	31.9%
CN(C)c1nc(N(C)C)oc(=[N+](C)C)n1	-2%	-13%	9.7%	3%	-8%	9.35%	0%	-9%	7.8%	3%	1%	57.3%	3%	15%	-7.45%	1%	-13%	30.4%
CS(=O)(=O)c1snc(N)c1C#N	11%	73% (active)	40.9%	23%	85% (active)	47.5%	17%	80% (active)	50.6%	6%	61%	-10.1%	29%	89% (active)	-9.75%	18%	85% (active)	68.4%
O=C(O)CCSSCCCCCS(=O)O	-5%	-4%	54.9%	4%	10%	-1.9%	-1%	0%	7.95%	-10%	-22%	1%	-3%	9%	13%	0%	9%	13%
CCN(CC)C(=O)C1(OC(C)=O)CCCCC1	0%	0%	-2.4%	-21%	-1%	-5.65%	0%	-2%	9.9%	3%	0%	36.8%	-6%	-2%	2.1%	1%	0%	-80.8%
Cc1cc2c(cc1Cl)Sc1nnc(C)n1S2(=O)=O	18%	81% (active)	74.8% (active)	14%	59%	71% (active)	3%	34%	62.2%	17%	34%	48.8%	-12%	85% (active)	84.3% (active)	9%	75% (active)	75.6% (active)
O=C1C(=O)N(C(=O)c2ccc(Cl)c(Cl)c2)c2ccc(Cl)cc21	-6%	-4%	13.6%	-9%	2%	24.4%	-7%	6%	35.2%	-9%	-20%	10.8%	-6%	56%	91.6% (active)	-8%	12%	64%
CNC(=S)N/N=C/c1nccc(-c2ccccc2)c1C	4%	93% (active)	23.8%	-2%	96% (active)	48.9%	3%	96% (active)	41.8%	-9%	94% (active)	39.1%	2%	94% (active)	-2.75%	-3%	93% (active)	74.7% (active)
COc1ccccc1C1SC(c2ccccc2)(c2ccccc2)OC1=O (centres undefined)	-2%	-9%	84.6% (active)	-2%	-4%	50.1%	12%	-2%	80.2% (active)	-2%	-7%	84.8% (active)	-1%	16%	85.9% (active)	0%	-6%	80.9% (active)
CCN(CC)CCOc1ccc(/C=C(\C#N)c2ccc(OC)cc2)cc1	24%	83% (active)	74.5% (active)	17%	96% (active)	62.5%	40%	97% (active)	85.9% (active)	34%	90% (active)	82.8% (active)	44%	95% (active)	68.5%	24%	84% (active)	75.8% (active)
COCC1C(=O)c2cc3c(cc2C12C=CC1(C=C2)OCCO1)OCO3 (centres undefined)	36%	7%	86% (active)	15%	-7%	91.8% (active)	35%	-2%	92.8% (active)	9%	20%	90.2% (active)	40%	-7%	91.1% (active)	50%	-14%	88.2% (active)
